One sequence from paper PMC7862700, “An all-to-all approach to the identification of sequence-specific readers for epigenetic DNA modifications on cytosine” can be followed below.

What all share (assay): DAPPL (digital affinity profiling via proximity ligation, sequencing); 10 mM Tris-HCl pH 7.5, 50 mM NaCl, 1 mM DTT, 4% glycerol, room temperature, 30 min; GST-TFs on glutathione beads, 16-mer random dsDNA library, 0.1% formaldehyde crosslink after washing; high values mean tight binding
In one test the target is T1, FEV (Homo sapiens, UniProt Q99581 1-238).
T1 sequence: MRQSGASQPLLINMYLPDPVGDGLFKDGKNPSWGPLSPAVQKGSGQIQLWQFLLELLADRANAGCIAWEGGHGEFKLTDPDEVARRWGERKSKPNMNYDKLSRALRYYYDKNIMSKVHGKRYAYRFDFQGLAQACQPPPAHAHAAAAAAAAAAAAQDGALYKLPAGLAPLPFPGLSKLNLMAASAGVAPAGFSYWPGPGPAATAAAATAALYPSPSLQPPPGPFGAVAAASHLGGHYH
The following applies: protein: recombinant; tags: N-terminal GST; dsDNA, one strand shown. An outline of the steps: (§1)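 After expression in yeast as GST fusions, human transcription factors were bound to glutathione beads, DNA-barcoded and mixed with a tag-only sample. The pools were incubated with 200 nmole of a 16-mer random double-stranded DNA library in Tris/NaCl/DTT/glycerol buffer (30 min, room temperature), washed and crosslinked with 0.1% formaldehyde. Proximity ligation with BsaI/T4 ligase ran for 1 h at 37 °C, before PCR amplification and sequencing on an Illumina NextSeq500. Binding signal is a hexamer's read frequency for a factor divided by its frequency for the tag-only sample.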

The target of the next test is ETV5 (Homo sapiens, UniProt P41161 1-510). The following applies: protein: recombinant; tags: N-terminal GST; dsDNA, one strand shown. An outline of the steps: as §1
ETV5, sequence (P41161 whole entry): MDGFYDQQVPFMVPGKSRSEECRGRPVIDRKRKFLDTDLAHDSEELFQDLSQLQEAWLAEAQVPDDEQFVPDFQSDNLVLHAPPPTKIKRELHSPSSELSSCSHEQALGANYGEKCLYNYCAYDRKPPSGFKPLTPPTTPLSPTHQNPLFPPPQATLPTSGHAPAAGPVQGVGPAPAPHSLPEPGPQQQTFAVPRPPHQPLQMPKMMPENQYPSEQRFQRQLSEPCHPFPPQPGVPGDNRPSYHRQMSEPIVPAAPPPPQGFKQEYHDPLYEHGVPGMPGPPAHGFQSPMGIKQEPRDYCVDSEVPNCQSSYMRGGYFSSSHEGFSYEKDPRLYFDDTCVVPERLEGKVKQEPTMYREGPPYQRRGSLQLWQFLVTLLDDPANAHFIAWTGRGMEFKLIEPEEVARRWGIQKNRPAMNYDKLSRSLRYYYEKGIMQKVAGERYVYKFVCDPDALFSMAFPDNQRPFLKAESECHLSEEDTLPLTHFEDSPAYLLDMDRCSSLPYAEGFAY
The target of the next test is HSF1 (Homo sapiens, UniProt Q00613 1-529). The conditions noted are these: protein: recombinant; tags: N-terminal GST; chain copies: 3; dsDNA, one strand shown. An outline of the steps: as §1
HSF1, sequence (Q00613 whole entry): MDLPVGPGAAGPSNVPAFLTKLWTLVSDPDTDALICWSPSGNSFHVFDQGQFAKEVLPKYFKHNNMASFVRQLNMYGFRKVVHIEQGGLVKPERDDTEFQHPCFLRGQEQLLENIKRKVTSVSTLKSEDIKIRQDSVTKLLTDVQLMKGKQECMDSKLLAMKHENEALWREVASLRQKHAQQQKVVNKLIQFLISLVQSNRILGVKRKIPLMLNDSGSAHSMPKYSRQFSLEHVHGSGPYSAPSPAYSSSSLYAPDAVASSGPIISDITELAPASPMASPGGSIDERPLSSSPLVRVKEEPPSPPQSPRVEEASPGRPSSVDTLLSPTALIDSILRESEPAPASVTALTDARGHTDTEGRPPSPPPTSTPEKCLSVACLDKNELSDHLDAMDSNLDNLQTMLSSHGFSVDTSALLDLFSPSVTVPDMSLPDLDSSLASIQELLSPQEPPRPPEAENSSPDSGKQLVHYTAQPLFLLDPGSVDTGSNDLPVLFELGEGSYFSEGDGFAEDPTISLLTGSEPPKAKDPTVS
For the next test, the target named is T2, SPIC (Homo sapiens, UniProt Q8N5J4 1-248).
T2 sequence: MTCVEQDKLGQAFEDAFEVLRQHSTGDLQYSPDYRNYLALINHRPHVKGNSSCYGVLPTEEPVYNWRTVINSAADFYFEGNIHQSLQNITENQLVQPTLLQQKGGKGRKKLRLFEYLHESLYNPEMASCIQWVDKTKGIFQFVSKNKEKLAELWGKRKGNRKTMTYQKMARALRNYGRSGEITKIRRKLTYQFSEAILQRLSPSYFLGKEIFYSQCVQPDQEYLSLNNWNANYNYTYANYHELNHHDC
The following applies: protein: recombinant; tags: N-terminal GST; dsDNA, one strand shown. Put shortly: as §1

For the next test, the target named is ELF4 (Homo sapiens, UniProt Q99607 1-663). The following applies: protein: recombinant; tags: N-terminal GST; dsDNA, one strand shown. Put shortly: as §1
ELF4, sequence (Q99607 whole entry): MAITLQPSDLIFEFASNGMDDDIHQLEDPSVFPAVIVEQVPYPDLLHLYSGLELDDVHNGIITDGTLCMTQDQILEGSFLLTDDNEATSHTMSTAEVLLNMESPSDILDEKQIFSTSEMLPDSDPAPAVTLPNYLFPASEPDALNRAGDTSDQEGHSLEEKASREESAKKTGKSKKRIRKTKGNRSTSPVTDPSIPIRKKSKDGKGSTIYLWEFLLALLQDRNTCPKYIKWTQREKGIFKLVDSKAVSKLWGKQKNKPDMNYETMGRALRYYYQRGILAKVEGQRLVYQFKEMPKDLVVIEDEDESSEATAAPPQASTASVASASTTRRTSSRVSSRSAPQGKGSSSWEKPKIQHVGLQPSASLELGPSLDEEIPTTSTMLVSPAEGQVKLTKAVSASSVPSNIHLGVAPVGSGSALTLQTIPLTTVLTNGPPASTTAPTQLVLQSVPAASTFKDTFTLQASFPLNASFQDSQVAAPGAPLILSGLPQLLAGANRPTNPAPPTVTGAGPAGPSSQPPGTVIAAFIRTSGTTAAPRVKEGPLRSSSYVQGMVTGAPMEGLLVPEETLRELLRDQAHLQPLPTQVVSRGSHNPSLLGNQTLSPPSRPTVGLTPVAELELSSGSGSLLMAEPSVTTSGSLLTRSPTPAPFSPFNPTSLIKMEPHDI
A further test addresses T3, ELK4 (Homo sapiens, UniProt P28324-2 1-405).
T3 sequence: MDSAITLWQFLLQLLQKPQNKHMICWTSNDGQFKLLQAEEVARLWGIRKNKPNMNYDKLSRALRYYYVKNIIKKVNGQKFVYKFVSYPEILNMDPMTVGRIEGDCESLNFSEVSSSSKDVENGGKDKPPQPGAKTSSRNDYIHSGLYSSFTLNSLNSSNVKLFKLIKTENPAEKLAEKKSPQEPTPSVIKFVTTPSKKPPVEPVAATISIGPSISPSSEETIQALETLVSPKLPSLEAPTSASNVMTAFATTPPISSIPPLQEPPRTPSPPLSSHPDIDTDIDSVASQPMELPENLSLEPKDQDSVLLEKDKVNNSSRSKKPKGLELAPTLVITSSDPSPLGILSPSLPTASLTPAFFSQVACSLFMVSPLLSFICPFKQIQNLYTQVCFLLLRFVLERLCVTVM
The conditions noted are these: protein: recombinant; tags: N-terminal GST; dsDNA, one strand shown. An outline of the steps: as §1

The target in a further test is T4, ETV2 (Homo sapiens, UniProt O00321 1-342).
T4 sequence: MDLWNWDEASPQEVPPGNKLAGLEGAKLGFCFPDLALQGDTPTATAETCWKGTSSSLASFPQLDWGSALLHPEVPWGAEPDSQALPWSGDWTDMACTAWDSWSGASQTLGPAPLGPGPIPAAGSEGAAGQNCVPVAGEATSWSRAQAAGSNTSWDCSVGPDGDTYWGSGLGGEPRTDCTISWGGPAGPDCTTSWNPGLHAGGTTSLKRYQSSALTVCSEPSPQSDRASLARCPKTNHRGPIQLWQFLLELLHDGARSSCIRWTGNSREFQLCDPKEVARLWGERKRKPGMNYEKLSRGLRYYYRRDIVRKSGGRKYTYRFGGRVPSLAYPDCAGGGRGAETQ
The following applies: protein: recombinant; tags: N-terminal GST; dsDNA, one strand shown. Put shortly: as §1

The target in another test is T5, ELF3 (Homo sapiens, UniProt P78545 1-371).
T5 sequence: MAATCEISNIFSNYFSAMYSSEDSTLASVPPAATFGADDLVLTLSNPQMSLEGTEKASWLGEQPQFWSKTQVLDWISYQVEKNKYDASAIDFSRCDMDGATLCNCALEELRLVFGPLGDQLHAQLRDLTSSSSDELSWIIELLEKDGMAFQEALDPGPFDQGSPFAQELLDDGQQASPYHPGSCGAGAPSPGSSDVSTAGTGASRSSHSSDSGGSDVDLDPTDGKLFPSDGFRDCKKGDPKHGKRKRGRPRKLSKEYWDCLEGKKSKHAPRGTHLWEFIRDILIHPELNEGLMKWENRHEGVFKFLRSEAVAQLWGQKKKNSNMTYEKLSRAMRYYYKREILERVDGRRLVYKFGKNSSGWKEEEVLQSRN
The following applies: protein: recombinant; tags: N-terminal GST; dsDNA, one strand shown. Put shortly:
as §1

The target in another test is CRX (Homo sapiens, UniProt O43186 1-299). The conditions noted are these: protein: recombinant; tags: N-terminal GST; dsDNA, one strand shown. An outline of the steps: as §1
CRX, sequence (O43186 whole entry): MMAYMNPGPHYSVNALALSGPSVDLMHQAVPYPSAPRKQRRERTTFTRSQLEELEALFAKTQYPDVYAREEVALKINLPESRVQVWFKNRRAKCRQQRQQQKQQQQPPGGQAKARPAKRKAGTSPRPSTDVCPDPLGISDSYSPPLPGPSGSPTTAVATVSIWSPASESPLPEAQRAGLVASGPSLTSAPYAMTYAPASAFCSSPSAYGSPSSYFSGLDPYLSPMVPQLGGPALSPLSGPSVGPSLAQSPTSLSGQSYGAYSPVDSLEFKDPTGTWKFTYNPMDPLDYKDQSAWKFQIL
The target of a further test is ETV1 (Homo sapiens, UniProt P50549 1-477). The following applies: protein: recombinant; tags: N-terminal GST; dsDNA, one strand shown. An outline of the steps:
as §1

A further test addresses T6, ERF (Homo sapiens, UniProt P50548 1-548).
T6 sequence: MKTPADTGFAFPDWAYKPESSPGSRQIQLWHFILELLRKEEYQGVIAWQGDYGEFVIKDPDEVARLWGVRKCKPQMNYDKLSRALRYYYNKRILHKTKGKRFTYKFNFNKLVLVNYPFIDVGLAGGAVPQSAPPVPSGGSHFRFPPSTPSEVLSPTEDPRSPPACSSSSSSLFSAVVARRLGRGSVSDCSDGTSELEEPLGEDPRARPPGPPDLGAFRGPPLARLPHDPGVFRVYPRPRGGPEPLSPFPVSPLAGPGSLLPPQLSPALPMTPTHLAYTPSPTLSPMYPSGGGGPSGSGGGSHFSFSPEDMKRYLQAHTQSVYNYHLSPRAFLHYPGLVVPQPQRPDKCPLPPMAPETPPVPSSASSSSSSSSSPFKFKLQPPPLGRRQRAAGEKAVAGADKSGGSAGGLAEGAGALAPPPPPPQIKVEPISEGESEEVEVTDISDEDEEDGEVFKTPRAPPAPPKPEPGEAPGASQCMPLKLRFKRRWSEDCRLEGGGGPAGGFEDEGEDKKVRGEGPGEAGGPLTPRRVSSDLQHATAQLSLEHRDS
The following applies: protein: recombinant; tags: N-terminal GST; dsDNA, one strand shown. An outline of the steps: as §1

Another test addresses T7, ETV3L (Homo sapiens, UniProt Q6ZN32 1-361).
T7 sequence: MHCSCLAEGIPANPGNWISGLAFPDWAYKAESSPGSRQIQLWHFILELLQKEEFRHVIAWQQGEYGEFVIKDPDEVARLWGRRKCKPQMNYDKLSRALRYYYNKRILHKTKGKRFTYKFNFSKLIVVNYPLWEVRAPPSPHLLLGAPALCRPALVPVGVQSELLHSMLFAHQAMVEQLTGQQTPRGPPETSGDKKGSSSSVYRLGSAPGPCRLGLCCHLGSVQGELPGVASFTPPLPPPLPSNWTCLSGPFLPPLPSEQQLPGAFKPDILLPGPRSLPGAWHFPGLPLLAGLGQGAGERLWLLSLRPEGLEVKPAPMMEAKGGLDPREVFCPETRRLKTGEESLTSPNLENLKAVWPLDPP
The conditions noted are these: protein: recombinant; tags: N-terminal GST; dsDNA, one strand shown. An outline of the steps: as §1

The target of another test is T8, ETS2 (Homo sapiens, UniProt P15036 1-469).
T8 sequence: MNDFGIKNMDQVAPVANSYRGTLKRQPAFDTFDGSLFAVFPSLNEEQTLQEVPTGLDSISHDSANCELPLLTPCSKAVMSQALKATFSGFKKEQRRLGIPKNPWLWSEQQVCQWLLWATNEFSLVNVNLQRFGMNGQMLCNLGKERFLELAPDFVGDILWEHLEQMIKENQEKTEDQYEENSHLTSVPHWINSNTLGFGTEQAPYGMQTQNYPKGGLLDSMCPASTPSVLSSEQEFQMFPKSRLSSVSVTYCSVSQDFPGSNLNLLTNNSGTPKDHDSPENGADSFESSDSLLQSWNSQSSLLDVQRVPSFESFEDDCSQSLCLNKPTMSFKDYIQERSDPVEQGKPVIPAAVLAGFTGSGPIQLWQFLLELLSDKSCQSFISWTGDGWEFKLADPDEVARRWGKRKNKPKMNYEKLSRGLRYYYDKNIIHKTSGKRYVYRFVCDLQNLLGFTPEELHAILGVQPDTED
The conditions noted are these: protein: recombinant; tags: N-terminal GST; dsDNA, one strand shown. An outline of the steps: as §1

A further test concerns the target T9, SPDEF (Homo sapiens, UniProt O95238 1-335).
T9 sequence: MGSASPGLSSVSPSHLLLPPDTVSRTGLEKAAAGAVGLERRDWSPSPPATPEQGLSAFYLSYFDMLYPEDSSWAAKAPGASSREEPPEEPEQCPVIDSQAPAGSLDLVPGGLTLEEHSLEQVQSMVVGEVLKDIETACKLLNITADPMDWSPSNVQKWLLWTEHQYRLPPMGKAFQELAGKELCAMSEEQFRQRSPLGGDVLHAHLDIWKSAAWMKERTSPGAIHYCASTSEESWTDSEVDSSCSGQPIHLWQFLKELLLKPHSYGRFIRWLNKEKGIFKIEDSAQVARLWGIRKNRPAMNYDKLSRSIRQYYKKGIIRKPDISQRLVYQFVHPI
The following applies: protein: recombinant; tags: N-terminal GST; dsDNA, one strand shown. An outline of the steps: as §1

The target of a further test is T10, ETV7 (Homo sapiens, UniProt Q9Y603 1-341).
T10 sequence: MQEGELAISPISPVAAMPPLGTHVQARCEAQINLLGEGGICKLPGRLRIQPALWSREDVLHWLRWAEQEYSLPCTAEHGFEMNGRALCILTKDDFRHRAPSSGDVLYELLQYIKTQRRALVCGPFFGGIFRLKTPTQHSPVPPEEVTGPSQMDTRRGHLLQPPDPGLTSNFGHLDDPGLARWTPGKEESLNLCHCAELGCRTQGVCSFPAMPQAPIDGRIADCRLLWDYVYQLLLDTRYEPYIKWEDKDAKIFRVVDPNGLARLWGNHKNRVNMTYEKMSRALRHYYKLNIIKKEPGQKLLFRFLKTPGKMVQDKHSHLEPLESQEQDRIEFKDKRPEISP
The following applies: protein: recombinant; tags: N-terminal GST; dsDNA, one strand shown. Put shortly: as §1

In the next test the target is T11, ELF5 (Homo sapiens, UniProt Q9UKW6-2 1-255).
T11 sequence: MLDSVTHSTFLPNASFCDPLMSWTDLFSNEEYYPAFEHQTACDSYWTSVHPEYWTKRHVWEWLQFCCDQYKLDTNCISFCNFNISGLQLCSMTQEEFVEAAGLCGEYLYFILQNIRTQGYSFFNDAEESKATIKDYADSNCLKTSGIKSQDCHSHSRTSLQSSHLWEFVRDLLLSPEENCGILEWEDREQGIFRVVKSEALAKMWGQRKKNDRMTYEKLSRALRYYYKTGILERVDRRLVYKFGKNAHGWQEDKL
The following applies: protein: recombinant; tags: N-terminal GST; dsDNA, one strand shown. An outline of the steps:
as §1

Another test addresses T12, ETV3 (Homo sapiens, UniProt P41162-2 1-143).
T12 sequence: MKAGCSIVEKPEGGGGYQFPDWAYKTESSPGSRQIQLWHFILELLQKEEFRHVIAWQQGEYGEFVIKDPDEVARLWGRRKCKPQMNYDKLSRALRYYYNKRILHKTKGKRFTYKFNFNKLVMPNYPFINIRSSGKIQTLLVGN
The following applies: protein: recombinant; tags: N-terminal GST; dsDNA, one strand shown. An outline of the steps: as §1

In another test the target is ETV6 (Homo sapiens, UniProt P41212 1-452). The conditions noted are these: protein: recombinant; tags: N-terminal GST; dsDNA, one strand shown. Put shortly: as §1
ETV6, sequence (P41212 whole entry): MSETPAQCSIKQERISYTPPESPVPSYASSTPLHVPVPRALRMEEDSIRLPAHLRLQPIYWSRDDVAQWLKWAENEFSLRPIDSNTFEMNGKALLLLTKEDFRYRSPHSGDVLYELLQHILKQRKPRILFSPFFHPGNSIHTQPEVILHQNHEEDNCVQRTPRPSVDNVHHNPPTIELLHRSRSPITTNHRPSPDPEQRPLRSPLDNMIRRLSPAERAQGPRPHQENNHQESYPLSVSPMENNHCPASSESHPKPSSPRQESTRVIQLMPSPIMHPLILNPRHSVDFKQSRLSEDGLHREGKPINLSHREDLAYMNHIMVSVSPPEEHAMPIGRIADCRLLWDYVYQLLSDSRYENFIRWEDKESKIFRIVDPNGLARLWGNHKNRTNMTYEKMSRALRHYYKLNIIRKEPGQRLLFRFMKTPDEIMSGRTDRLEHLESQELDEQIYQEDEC

ETV1, sequence (P50549 whole entry): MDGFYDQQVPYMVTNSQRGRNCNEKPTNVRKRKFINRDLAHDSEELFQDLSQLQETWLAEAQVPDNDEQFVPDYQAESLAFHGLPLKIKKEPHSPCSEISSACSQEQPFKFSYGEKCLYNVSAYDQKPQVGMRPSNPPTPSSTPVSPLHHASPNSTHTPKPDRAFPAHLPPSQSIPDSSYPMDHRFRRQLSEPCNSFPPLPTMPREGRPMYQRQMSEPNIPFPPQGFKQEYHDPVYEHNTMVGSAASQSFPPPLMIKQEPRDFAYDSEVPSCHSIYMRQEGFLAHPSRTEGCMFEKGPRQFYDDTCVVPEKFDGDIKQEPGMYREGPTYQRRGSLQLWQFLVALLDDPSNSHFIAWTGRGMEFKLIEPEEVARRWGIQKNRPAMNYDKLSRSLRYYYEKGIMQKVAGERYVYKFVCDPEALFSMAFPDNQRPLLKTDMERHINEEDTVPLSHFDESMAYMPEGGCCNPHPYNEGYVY

On to CTTAGG, for which the binding signal was 1.11 fold enrichment (6-mer frequency, TF over GST control) in the test with FEV; 1.15 fold enrichment (6-mer frequency, TF over GST control) in the test with ETV5; 1.29 fold enrichment (6-mer frequency, TF over GST control) in the test with HSF1; 1.3 fold enrichment (6-mer frequency, TF over GST control) with SPIC; 1.16 fold enrichment (6-mer frequency, TF over GST control) in the test with ELF4; 1.04 fold enrichment (6-mer frequency, TF over GST control) with ELK4. The binding signal is 1.23 fold enrichment (6-mer frequency, TF over GST control) in the test with ETV2; 1.49 fold enrichment (6-mer frequency, TF over GST control) with ELF3; 1.8 fold enrichment (6-mer frequency, TF over GST control) with CRX; 1.19 fold enrichment (6-mer frequency, TF over GST control) in the test with ETV1; 1.12 fold enrichment (6-mer frequency, TF over GST control) in the test with ERF; 1.01 fold enrichment (6-mer frequency, TF over GST control) in the test with ETV3L. Also, the binding signal with ETS2 was 1.23 fold enrichment (6-mer frequency, TF over GST control); with SPDEF, 1.06 fold enrichment (6-mer frequency, TF over GST control); with ETV7 it was 1.17 fold enrichment (6-mer frequency, TF over GST control); with ELF5, 1.11 fold enrichment (6-mer frequency, TF over GST control); with ETV3, 1.1 fold enrichment (6-mer frequency, TF over GST control); with ETV6, 1.15 fold enrichment (6-mer frequency, TF over GST control).
